This is a sample that favours compounds with a hit; in the whole collection about 8.3% have one here.
BCR signal inh – blocks chronic active B-cell receptor signaling | 0.05% of 340,000 active | AID 493014 | ABC-DLBCL IkBa-CBG/CBR reporter, luminescence ratio, 4 h | Potency, µM (series often up to 46.1 µM), for inactives: top-dose activity change, negative = inhibition, most hits filed as inhibitors; active = well fitted inhibition curve with a large enough effect in the signal ratio, with a control signal flat, not every such curve was filed as active; inconclusive = small, poorly fitted or top-dose-only effect, or effect the other way, or a change in a side signal; the % refers to the signal ratio;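 note: potency is the fitted concentration of half-maximal effect; plate controls were basal doxycycline-induced cells for no effect and cells given 10 µM MG132 for full effect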
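Doxycycline induced both beetle luciferases in TMD8 lymphoma cells; IKK-driven degradation limits the IkappaBalpha-fused green signal, while red luminescence normalises for cell number and nonspecific effects. Compounds tested up to 46 uM, 4 hrs.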
Giardia killer – Giardia lamblia killing | AID 540267 | Giardia lamblia trophozoite viability | 0.15% of 340,000 active | activity change, % at 7.66 µM, hits read low; in the data active = activity change below about -80%; inconclusive = between about -30% and that limit;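 note: parasites exposed to compound for two days anaerobically before the ATP read; % is set by controls: 0 for no effect and ±100 for the full control effect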
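Anaerobic 48 hrs incubation at 37 deg C of 100 trophozoites/well with test compounds; ATPLite 1-Step luminescence, 15-30 min RT, reports cellular ATP as viability.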
SW480 rerep – inducers of DNA re-replication in SW480 colon cancer cells; Potency, µM (highest dose often 46.1 µM), without a hit: at the highest dose re-replication activation, most hits filed as activators; 1.8% of 340,000 active; AID 624297; SW480 DNA re-replication, Hoechst DNA content imaging, 48 h; note: potency is the fitted concentration of half-maximal effect; % of control where 0% means no effect; nearly all actives have a fitted effect of over 55% in size
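First, 250 cells per well were seeded. Next, compound or vehicle (23 nL) was pinned in, plates sat 48 hr at 37 C. Finally Hoechst was added for 40 min before fluorescence scanning.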
RORgamma inh – ROR gamma (mouse) transcription inhibition; 5.4% of 310,000 active; Drosophila S2 Gal4-RORgamma UAS-luciferase reporter, 20 h; Potency, µM (top dose mostly 53.6 µM), for inactives: at the highest dose activity change, negative = inhibition, usual class: inhibitors; note: potency is the fitted concentration of half-maximal effect; % is set by controls: 0 for no effect and ±100 for the full control effect; nearly all actives have a fitted effect of over 60% in size
Target sequence (P51450 whole entry, looked up, the tested form may be a part): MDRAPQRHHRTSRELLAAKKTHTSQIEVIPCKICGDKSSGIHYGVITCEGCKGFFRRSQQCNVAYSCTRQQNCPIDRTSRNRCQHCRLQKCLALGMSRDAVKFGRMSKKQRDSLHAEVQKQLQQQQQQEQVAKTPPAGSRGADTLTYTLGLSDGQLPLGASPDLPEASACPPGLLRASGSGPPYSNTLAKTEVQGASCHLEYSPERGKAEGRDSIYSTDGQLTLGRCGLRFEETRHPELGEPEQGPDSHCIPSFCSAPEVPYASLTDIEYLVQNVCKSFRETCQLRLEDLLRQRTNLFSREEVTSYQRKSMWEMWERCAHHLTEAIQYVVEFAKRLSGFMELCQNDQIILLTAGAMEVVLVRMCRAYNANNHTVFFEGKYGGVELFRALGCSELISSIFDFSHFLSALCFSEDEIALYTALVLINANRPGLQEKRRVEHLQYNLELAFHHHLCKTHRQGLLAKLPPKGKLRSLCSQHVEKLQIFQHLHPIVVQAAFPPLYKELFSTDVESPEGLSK
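In this cell-based reporter format, copper sulfate (700 uM final) drives Gal4–ROR gamma fusion expression from a metallothionein promoter in Drosophila Schneider cells; compounds preincubated 1 hr, reporter read after 20 hr at ambient temperature.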
VP16 counter – Gal4-VP16 reporter inhibition counter-screen. 3.5% of 310,000 active. Drosophila S2 Gal4-VP16 UAS-luciferase, luminescence, 20 h. Potency, µM (top dose mostly 53.6 µM), inactives show at the top dose activity, negative = inhibition, usual class: inhibitors. AID 2546;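 note: Gal4-VP16 expression switched on by copper sulfate through the metallothionein promoter; potency is the fitted concentration of half-maximal effect; % is set by controls: 0 for no effect and ±100 for the full control effect; nearly all actives have a fitted effect of over 50% in size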
MCF10A rerep – DNA re-replication induction in MCF 10a cells; 2.9% of 350,000 active; MCF 10A DNA re-replication, Hoechst nuclear intensity, 48 h; Potency, µM (highest dose often 46.1 µM), for the others: top-dose activity, positive = re-replication, usual class: activators; note: potency is the fitted concentration of half-maximal effect; % of control where 0% means no effect; nearly all actives have a fitted effect of over 50% in size
* marks the source's active call; other numbers are inactive results; ? = inconclusive; . = not tested or not shown; [ ] = dose if it differs, or a comment. Unless noted, calls come from the whole dose curve; as a rule, active = well fitted curve in the direction sought with a large enough effect; inconclusive = small, poorly fitted or top-dose-only effect, or another doubt; inactive = no such curve, though single readings can be large; an effect the other way counts as inactive or inconclusive.

SMILES	BCR signal inh	Giardia killer	SW480 rerep	RORgamma inh	VP16 counter	MCF10A rerep
COc1ccccc1NC(=O)N(Cc1cccs1)Cc1cc2cc3c(cc2[nH]c1=O)OCO3	?	10	?	?	-7%	21µM*
COc1cc(OC)c(C(=O)OCCCOC(=O)c2cc(OC)c(OC)cc2OC)cc1OC	-2%	11	-1%	7.9µM*	10µM*	-1%
Cc1nn(-c2ccccc2)c(C)c1/C=N/NC(=O)c1cnccn1	?	10	-20%	11%	-9%	0%
Cc1cc(=O)n2c3ccccc3n(CC(O)CN3CCC(C)CC3)c2c1C#N (stereo not drawn)	6%	6	1.3µM*	-13%	-3%	8%
Clc1nc2c(-c3ccccc3)nnn2c2ccccc12	?	8	?	-11%	-11%	3.7µM*
O=C1OCCN1/N=C/c1ccc([N+](=O)[O-])o1	-3%	-92*	-8%	?	.	?
COc1cccc(/C=N/NC(=O)CNC(=O)C2COc3ccccc3O2)c1O (stereo not drawn)	6%	1	?	0.35µM*	0.45µM*	9%
Oc1ccc(NCc2ccccc2OCc2ccccc2F)cc1	?	-6	?	13µM*	16µM*	?
COC(=O)C1=C(C(=O)OC)SC2(S1)C(C(=O)OC)=C(C(=O)OC)SC1=C2c2cc(C)ccc2NC1(C)C	-6%	-3	3%	4.5µM*	?	2%
O=C(CSc1nnc(-c2c[nH]c3ccccc23)n1CC1CCCO1)Nc1ccc2c(c1)OCCO2 (stereo not drawn)	9%	-9	0%	19%	9%	29µM*
CCOc1cccc(CN2CCCC(CCC(=O)NCc3ccccc3F)C2)c1O (stereo not drawn)	5%	-4	16µM*	-21%	0%	-25%
CC(CC(=O)Nc1cccnc1)c1ccccc1 (stereo not drawn)	?	-20	12%	30%	-3%	12µM*
O=C(Nc1ccccc1F)C1CCCN(S(=O)(=O)c2ccccc2)C1 (stereo not drawn)	3%	6	?	-2%	-3%	?
Cc1cc(C)c(S(=O)(=O)NCc2ccncc2)c(C)c1	-1%	13	-7%	?	8.9µM*	0%
Cc1ccc(-n2ncc(N(C)C)c(Cl)c2=O)cc1	5%	4	2%	11µM*	?	6%
Cc1ccccc1/C=N/N1C(=O)CSC1=S	8%	-24	-13%	-24%	-5%	2%
O=C1CC(=O)N(CCNc2ncc(C(F)(F)F)cc2Cl)C(=O)N1	10%	2	-5%	24%	-4%	?
Cc1ccc(NC(=O)CN2C(=O)NC3(CCCCC3)C2=O)cc1S(=O)(=O)N1CCOCC1	-5%	17	2%	.	.	-1%
CCOc1ccc(S(=O)(=O)Nc2cccc(C(=O)NCC(c3ccc(OC)cc3)N3CCOCC3)c2)cc1 (stereo not drawn)	2%	-15	1%	?	3%	17%
CCCC(=O)NC(=S)Nc1ccccc1C(F)(F)F	.	12	-6%	7.9µM*	?	-1%
CCCCN(C)CCCNC(=O)C1CCC(CNS(=O)(=O)c2c(C)cc(C)cc2C)CC1 (stereo not drawn)	?	7	-11%	7%	-5%	1%
O=C(Nc1nnc(-c2ccccc2)o1)c1nc2ccccc2s1	?	-2	-4%	-34%	-1%	23µM*
O=C(CC1S/C(=N/N=C2CCCCCC2)NC1=O)Nc1ccccc1C(F)(F)F (stereo not drawn)	5%	2	-9%	5.6µM*	?	2%
CCS(=O)(=O)N1Cc2ccccc2CC1C(=O)Nc1ncc(C)s1 (stereo not drawn)	-9%	12	-78%	-45%	-12%	-4%
O=c1c2cccnc2[nH]c(=S)n1CCC1=CCCCC1	6%	-6	-3%	0.89µM*	1.6µM*	4%
SMILES	BCR signal inh	Giardia killer	SW480 rerep	RORgamma inh	VP16 counter	MCF10A rerep
Cc1ccc(C)c(-c2csc(Nc3ncccn3)n2)c1	14%	-13	-1%	-17%	-9%	0%
CS(=O)(=O)Nc1nnc(SCC(=O)N(c2ccccc2)c2ccccc2)s1	2%	3	-3%	19%	-3%	-2%
O=C(C[n+]1ccccc1)N/N=C/c1c(F)cccc1Cl	7%	-13	-16%	3%	1%	-14%
O=C(CSC1=NS(=O)(=O)c2ccccc2N1)N1CCCCC1	4%	-2	-5%	.	.	-1%
Cc1ccc(C(=O)N2CCN(Cc3ccccc3)CC2)cc1S(=O)(=O)N1CCOCC1	0%	-22	-3%	.	.	2%
O=C(CNC(=O)N1CC(=O)Nc2ccccc21)Nc1nccs1	0%	9	4%	-20%	2%	-21%
N#CC1(NC(=O)COc2ccc(S(=O)(=O)N3CCCC3)cc2[N+](=O)[O-])CCCCC1	-2%	-20	-31%	.	.	-14%
COc1ccccc1OCCCOc1ccc(C)cc1Br	1%	13	-2%	0%	-16%	?
Cc1ccn2c(NC3CCCCC3)c(-c3cccc(SC4CCCCC4)c3)nc2c1	0%	4	?	.	.	?
Cc1nc(N2CCN(c3ccccn3)CC2)c2c(C)c(C(=O)N3CCN(c4ccccc4F)CC3)sc2n1	5%	-5	7%	40%	-16%	7.3µM*
CCOC(=O)C1CCCN(C(=O)c2csc(-c3ccc4c(c3)CCO4)n2)C1 (stereo not drawn)	0%	11	0%	6%	-6%	1%
COc1ccc(-n2nc3c(c2NC(=O)COc2ccccc2)CS(=O)C3)cc1 (stereo not drawn)	?	3	?	-3%	-1%	4%
CCCN1CNc2c(c(=O)[nH]c(=S)n2CCc2ccc(OC)cc2)C1	.	-13	.	.	.	.
CC(=O)c1nn(-c2cccc(Br)c2)cc1C(=O)c1ccc(Cl)cc1	?	11	?	-5%	-30%	4.6µM*
Cc1ccc(NC(=O)COc2ccccc2[N+](=O)[O-])nc1	-4%	-28	1%	6.3µM*	?	10%
C/C(=N\NC(=O)c1ccc(O)cc1)c1ccc2c(c1)OCCO2	?	18	-14%	.	.	15%
Cn1c(=O)c2[nH]c(CCNC(=O)c3ccccc3)nc2n(C)c1=O	.	2	1%	.	.	-1%
O=C(NNC(=O)C1C2C=CC(C2)C1C(=O)O)c1ccccc1O (stereo not drawn)	?	0	-7%	-13%	10%	-5%
O=C(N/N=C/c1cc([N+](=O)[O-])ccc1O)C(O)(c1ccccc1)c1ccccc1	?	13	21µM*	0.89µM*	0.89µM*	?
